NFkB transloc inh – blocks IL-1B driven NFkB nuclear translocation in HUVEC cells. AID 796. 94,000 compounds, 0.43% hits. inhibition, % at 2 µM. HUVEC IL-1B NFkB p65 nuclear translocation imaging;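 active means inhibition above about 30% together with a positive call from visual inspection of the well image, limit read from the data; inconclusive means inhibition above a set limit but visual check negative; inactive means inhibition not above a set limit, visual check negative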;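 further: nuclear over cytoplasmic p65 intensity ratio measured by imaging; 0% = IL-1B stimulated DMSO wells and 100% = unstimulated DMSO wells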
NFkB transloc pot – enhances IL-1B driven NFkB nuclear translocation; HUVEC IL-1B NFkB p65 nuclear translocation imaging; activation, % at 2 µM; 94,000 compounds, 0.3% hits;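 active means activation above 40%, about the mean plus 3 SD, also judged a hit on visual image review; inconclusive means activation above 40% but not a hit on visual review; inactive means activation not above 40% and no visual hit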;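 further: percent activation is computed from the nuclear over cytoplasmic p65 intensity ratio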
IL1B cytotox – HUVEC cytotoxicity counter-screen, IL-1B stimulated; cell count reduction, % at 2 µM; HUVEC cell count loss, Hoechst imaging; 94,000 compounds, 0.41% hits;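 active means cell count reduction more than 3 SD above the screen-wide mean, cut at about 70% in these data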;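 further: normalized per plate to untreated control cells as the no-loss baseline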
PTK2B oligo ant – antagonists of human Pyk2 oligomerization; Q14289; Q293 cells, Pyk2 FERM NanoBiT luminescence; hits give low values; z-score (the deposit names both 25 µM and 10 µM); 99,000 compounds, 0.83% hits;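 active means Z-score of -3 or lower, scaled per plate to the spread of control and sample wells; inactive means z-score above -3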;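 further: negative z-score means lost luminescence so less FERM oligomerization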
Phagocyt inh – blocks phagocytosis by macrophages. inhibition, % at 5 µM. 110,000 compounds, 0.07% hits. J774A.1 macrophage IgG-bead phagocytosis, imaging;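 active means inhibition above the mean of the plate negative controls plus 5 SD, cut at about 13% in these data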;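 further: phagocytic index as fraction of beads internalized from green versus red external bead signal; plate controls were DMSO negative control for no effect and cytochalasin-D positive control for full effect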
Starred values were filed as active, the others as inactive; ? = inconclusive; · = no result shown; + = active, no number; [ ] = dose if it differs, or a comment. In the library only some 1.4% were active in any assay of this set; here they are far more common.

SMILES | NFkB transloc inh | NFkB transloc pot | IL1B cytotox | PTK2B oligo ant | Phagocyt inh
Nc1nc(C(=O)N2CCOCC2)nn1S(=O)(=O)c1ccc(Cl)cc1 | -3.2 | 3.2 | 91.8* | 0.35 | -0.1
COc1ccccc1C(c1nnnn1Cc1ccccc1)N1CCN(C2CCCC2)CC1 (stereo not drawn) | 4.3 | -4.3 | -10.0 | -0.74 | ·
COc1ccccc1OCC(=O)Nc1oc(-c2ccccc2)c(-c2ccccc2)c1C#N | -2.0 | 2.0 | -31.8 | -3.71* | -1.0
CCN(CC)S(=O)(=O)c1ccc2oc(Nc3ccc4c(c3)OCCO4)nc2c1 | -9.1 | 9.1 | 5.3 | -3.53* | ·
COc1ccc(-c2[nH]c(-c3ccc(C(=O)O)cc3)nc2-c2ccccc2)cc1 | 64.3* | -64.3 | 10.9 | -1.42 | ·
CCOC(=O)Nc1oc2ccccc2c(=O)c1C | 36.2* | -36.2 | -5.8 | 2.14 | ·
CSc1cccc(NC(=O)/C=C/c2ccc(Cl)cc2)c1 | -1.3 | 1.3 | -24.5 | -1.88 | ·
CCCOc1nc(N)c(C#N)c(-c2ccccc2F)c1C#N | -12.4 | 12.3 | 7.9 | -3.07* | -4.8
CCCCC(=O)NC1(C(F)(F)F)C(=O)N(Cc2ccco2)C(C)=C1C(=O)OC (stereo not drawn) | -4.2 | 4.2 | 2.9 | -0.4 | 0.1
Cc1ccc(NC(=O)/C(C#N)=C/c2cc(C)n(-c3ccc(N4CCOCC4)c([N+](=O)[O-])c3)c2C)c(C)c1 | 8.4 | -8.4 | -59.6 | 0.93 | ·
CC(c1ccccc1)n1cc(C(=O)NCCN2CCOCC2)nn1 (stereo not drawn) | -52.7 | 52.7* | 12.5 | -0.5 | ·
CCOC(=O)Cc1csc(NC(=S)NC(=O)c2ccc(F)cc2)n1 | -1.4 | 1.4 | -24.4 | 1.52 | -3.8
CCCCCOC(=O)c1cc(=O)[nH]c2ccccc12 | 8.0 | -8.0 | 12.4 | -3.54* | -0.9
CCc1cc2cc(C)ccc2nc1SCC(=O)N1CCN(C(=O)c2ccco2)CC1 | 1.8 | -1.8 | 3.9 | 2.5 | -4.6
COc1ccc(CC(=O)Nc2oc(-c3ccccc3)c(-c3ccccc3)c2C#N)cc1OC | -6.4 | 6.4 | -12.6 | -3.3* | ·
CC(c1ccccc1)n1cc(C(=O)NCC2CCCO2)nn1 (stereo not drawn) | -24.9 | 24.9 | -17.5 | 1.26 | ·
COc1ccc(C(c2nnnn2Cc2ccccc2)N2CCN(c3nc4ccccc4s3)CC2)cc1OC (stereo not drawn) | -5.1 | 5.1 | -31.4 | -3.82* | ·
CN1CC(c2ccccc2Cl)C2(COc3ccccc3C2=O)C12C(=O)Nc1ccccc12 (stereo not drawn) | -7.3 | 7.3 | -3.9 | -2.86 | ·
CNc1nc(Nc2ccc(C(C)=O)cc2)nc(OC(C(F)(F)F)C(F)(F)F)n1 | -7.8 | 7.8 | 12.3 | -3.19* | 1.9
Cc1c(NC(=O)c2c(NC(=O)CNC3CC3)sc3c2CCCC3)c(=O)n(-c2ccccc2)n1C | · | · | · | · | -11.3
CC(=O)c1ccc(Nc2nc(NCCO)nc(OC(C(F)(F)F)C(F)(F)F)n2)cc1 | 8.1 | -8.1 | -15.1 | -3.27* | ·
COc1ccc(C2=NOC(C(=O)NCCCN3CCOCC3)C2)cc1 (stereo not drawn) | -46.8 | 46.8* | 5.3 | 0.78 | 1.4
CC(C)OC(=O)c1ccc(NC(=O)Cn2c(-c3nonc3N)nc3ccccc32)cc1 | 0.4 | -0.4 | -5.1 | -4.2* | ·
O=C(CSCc1ccc(F)cc1)N1CCOCC1 | -10.1 | 10.1 | 10.9 | 0.4 | 0.9
Cc1ccc(NC(=O)COC(=O)c2cc(Cl)ccc2[N+](=O)[O-])cc1 | · | · | · | · | 24.2*[artifact]
SMILES | NFkB transloc inh | NFkB transloc pot | IL1B cytotox | PTK2B oligo ant | Phagocyt inh
CSCCOC(=O)C1=C(C)Nc2ccc(C)cc2S1 | 57.9* | -57.9 | -7.1 | -0.35 | 1.6
NC(=O)C1(N2CCCCC2)CCN(C2CC(=O)N(Cc3cccs3)C2=O)CC1 (stereo not drawn) | 32.2* | -32.2 | 8.6 | 0.82 | ·
COc1ccccc1C(c1nnnn1Cc1ccccc1)N1CCN(c2nc3ccccc3s2)CC1 (stereo not drawn) | · | · | · | -3.83* | 2.5
Cc1ccccc1C(=O)N[C@H](C(=O)Nc1ccc(Cl)c(Cl)c1)C(C)C | · | · | · | · | -1.8
COC(=O)c1ccc(N2CCN(C)CC2)c(NC(=O)COc2ccc(OC)cc2)c1 | -14.0 | 14.0 | -24.5 | 0.14 | 1.0
CCCC(=O)C1=C(O)C(C(=O)OC)C(C)(C)CC1=NC(C)C (stereo not drawn) | -9.4 | 9.4 | 9.6 | -0.05 | ·
Cc1ccccc1CNS(=O)(=O)c1ccc2c(c1)OCCO2 | 3.0 | -3.0 | 21.3 | -1.22 | ·
COc1ccccc1N1CCN(C(CNC(=O)c2ccco2)c2cccnc2)CC1 (stereo not drawn) | -4.6 | 4.6 | -47.6 | · | -0.8
COC(=O)C(C)Sc1ccc2nnc(-c3ccc(F)cc3)n2n1 (stereo not drawn) | 0.8 | -0.8 | 6.1 | -0.55 | ·
O=C(c1cccs1)N1CCN(C2CCCCC2)CC1 | -13.1 | 13.1 | -13.8 | -0.66 | 0.2
CC1(C)CC(c2nc(-c3ccccc3)cs2)CCS1 (stereo not drawn) | · | · | · | · | -2.5
COc1cccc(CN2CCN(C(=O)c3ccco3)CC2)c1OC | -3.3 | 3.3 | -16.7 | 1.01 | ·
Cc1nc2ccc(Nc3nc4cc(S(=O)(=O)N5CCOCC5)ccc4o3)cc2s1 | -6.5 | 6.5 | -22.1 | -1.49 | -0.3
Cc1ccccc1CN(c1ccc(C(=O)Nc2ccccc2C(=O)NCc2ccco2)cc1)S(C)(=O)=O | -9.1 | 9.1 | -70.2 | -3.57* | -0.7
COc1ccc2c(c1)C1(Nc3ccccc3-c3nc4ccccc4n31)C(=O)N2C (stereo not drawn) | 7.1 | -7.1 | 5.3 | -3.14* | ·
CC(NC(=O)COc1ccccc1)C(=O)OCC(=O)c1cc2ccccc2o1 (stereo not drawn) | -6.0 | 6.0 | 5.8 | -0.34 | 0.1
CCC1(CC)C(=O)N=C2c3ccccc3C(=O)N21 | · | · | · | 0.69 | ·
C#CCn1c(S(=O)(=O)Cc2ccc(C)cc2)nc(-c2ccccc2)c1-c1ccccc1 | -4.6 | 4.6 | -60.4 | -3.38* | 0.7
CCn1cc(C(=O)OCc2ccc(F)cc2)c(=O)c2ccc(C)nc21 | 5.7 | -5.7 | 86.3* | -0.28 | -1.3
c1ccc(Cc2nnc3sc(-c4ccncc4)nn23)cc1 | -15.7 | 15.7 | -41.2 | -0.22 | -1.3
CCCn1nc([N+](=O)[O-])c(C(C#N)c2nc3ccccc3s2)c(Cl)c1=O (stereo not drawn) | 1.1 | -1.1 | -6.7 | -3.18* | -1.1
COc1ccc(-c2cnc(N)nc2-c2ccc(OC)cc2O)cc1 | -2.8 | 2.8 | 9.0 | -3.06* | -1.8
Cc1ccccc1S(=O)(=O)NNC(=O)C(=O)NNc1ccccn1 | -10.7 | 10.7 | -11.5 | -0.33 | -0.1
O=C(N/N=C/c1ccc2cccc(OCc3ccccc3)c2n1)c1ccc(Br)cc1 | · | · | · | -2.4 | ·
CCN(CC)S(=O)(=O)c1cc(C(=O)Nc2nncs2)c(Cl)cc1Cl | -10.7 | 10.7 | -6.6 | 0.5 | 26.4*
Cc1cc(Cl)ccc1NC(=O)CCCN1C(=O)CCC1=O | 43.1* | -43.1 | -4.3 | -0.15 | -0.2
Cc1nc(SCC(=O)CC(=O)OC(C)C)c(C#N)c(C)c1C | 8.0 | -8.0 | 13.3 | 0.22 | ·
C=CCNC(=O)c1ccccc1NC(=O)c1ccc(Cl)c(S(=O)(=O)Nc2cc(C)ccc2C)c1 | -86.7 | ? | -31.8 | -2.78 | 0.4
Nc1cc(N)nc(SCCOc2ccccc2F)n1 | · | · | · | 0.37 | ·
Cn1c(NC(=O)c2cc(-c3ccc4c(c3)OCO4)nc3ccccc23)cc(=O)n(C)c1=O | 6.8 | -6.8 | 8.2 | -3.96* | ·

Bioassay records as filed in PubChem BioAssay.
